Compound activity (PubChem)
CHX counter – Cycloheximide Counterscreen for Small Molecule Inhibitors of Shiga Toxin | cell reporter, cycloheximide protein synthesis inhibition counterscreen | max response, % | 12% of 300,000 active | AID 2314, 2010; in the data active means max response mostly above about 13%, no sharp cut-off; inactive means mostly below about 14%; further: read at 38.3 µM for the half of the compounds with a filed dose
Pf growth 96h – Primary qHTS for delayed death inhibitors of the malarial parasite plastid, 96 hour incubation | P. falciparum luciferase reporter growth, 96 h | Potency, µM (top dose mostly 28.7 µM), usual class: inhibitors | 6.9% of 320,000 active
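Luminescence readout: decreased luciferase signal marks inhibited growth of reporter-expressing P. falciparum in infected red cells (2% hematocrit, 0.05% parasitemia final), exposed to compound two generations (96 h, 37 C, 5% CO2).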
AMA1 RON2 block – qHTS for Inhibitors of AMA1-RON; Towards Development of Antimalarial Drug Lead: Primary Screen; Plasmodium falciparum AMA1 (3D7) - RON2 peptide interaction; AlphaScreen AMA1-biotinylated RON2 peptide binding; Potency, µM (doses to about 58.2 µM), actives largely listed as inhibitors; 0.2% of 360,000 active; AID 720542, 2013; further: nearly all actives have a fitted effect of over 45% in size
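AMA1 (3D7) with his tag at 25 nM final met compounds first, then biotinylated RON2 peptide at 25 nM; detection used donor plus acceptor beads, 10 µg/mL apiece, read by AlphaScreen after 30 min at room temperature.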
Pf growth 48h – Primary qHTS for delayed death inhibitors of the malarial parasite plastid, 48 hour incubation; P. falciparum luciferase growth in erythrocytes, 48 h; Potency, µM (series often up to 28.7 µM), actives largely listed as inhibitors; 5.9% of 310,000 active; AID 504832, 2011
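First compound was added to culture medium, then infected red cells at 0.1% parasitemia and 2% hematocrit (final). After incubation at 37 C under 5% CO2, luciferase detection reagent was dispensed and light output recorded.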
Shiga inhibitor – A qHTS for Small Molecule Inhibitors of Shiga Toxin; Vero cells, Shiga toxin protein synthesis inhibition reporter; 9.2% of 290,000 active; inhibition, % at 38.7 µM; in the data active means inhibition mostly above about 28%, no sharp cut-off; inactive means mostly below about 43%
HCV inhibitor – qHTS Assay for Inhibitors of Hepatitis C Virus (HCV); 3.4% of 340,000 active; Huh7.5.1 HCVcc-Cre infection, luciferase reporter, 44 h; Potency, µM (series often up to 41.8 µM), most hits filed as inhibitors; AID 651820, 2012
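After 44 h co-culture of compound, cells and HCVcc-Cre (~0.5 moi), substrate is added for 15 min at room temperature and luciferase measured over 15 sec. Cells were seeded at 1,000/well and pre-cultured 4 h.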
Hits are given with their value; 0 = inactive; ? = inconclusive; - = no result shown; [ ] = dose if it differs, or a comment. This is a sample that favours compounds with a hit; in the whole collection about 21% have one here. Unless noted, the call rests on the fitted dose curve; in most records, active means well fitted curve in the direction sought with a large enough effect; inconclusive means small, poorly fitted or top-dose-only effect, or another doubt; inactive means no such curve, though single readings can be large; an effect the other way counts as inactive or inconclusive.

SMILES	CHX counter	Pf growth 96h	AMA1 RON2 block	Pf growth 48h	Shiga inhibitor	HCV inhibitor
Cc1nn2cc(-c3ncc(C(F)(F)F)cc3Cl)cnc2c1Br	0	0	0	0	57	0
Cc1ccc2cc(C#N)c(SCC(=O)N3CCCC3)nc2c1	22	0	0	0	0	0
Oc1ccc(Br)cc1C=Nc1ccc(Cl)cc1	0	?	0	0	0	0
CCOc1ccc(N=C(C)C2=C(O)c3ccccc3C2=O)cc1	43	0	0	0	194	0
CCCCc1nnc(NC(=O)c2oc3ccccc3c2C)s1	-	0	0	0	-	0
CCCCOC(=O)Nc1nnc(C(C)C)s1	37	0	0	0	119	?
COc1ccc(Nc2nc(-c3cc4cccc(OC)c4oc3=O)cs2)cc1	21	0	0	0	0	?
CC(=O)N1c2ccc(S(=O)(=O)NCCC(=O)Nc3cccc(Cl)c3)cc2CC1C (stereo unspecified)	0	0	0	0	0	0
CC(=O)Oc1ccc2ccccc2c1C(NC(=O)Cc1ccccc1)c1ccccc1Cl (stereo unspecified)	0	0	0	2.62µM	0	?
CC1CCC2C(=O)N(c3cccc(OS(=O)(=O)c4ccccc4)c3)C(=O)C2C1 (stereo unspecified)	0	0	0	?	0	0
COc1cccc(OC)c1OCCCN1CCC(Cc2ccccc2)CC1	0	?	0	?	0	11.2µM
CN(CC(=O)Nc1ccccc1Cl)C(=O)C1CCN(C(=O)c2ccc(F)cc2)CC1	-	?	0	0	-	0
CN1CCN(/N=C/c2ccc(Br)cc2)CC1	47	0	0	0	0	0
CC(=O)OC(/C(O)=C(\C#N)c1nc2ccccc2[nH]1)c1ccccc1 (stereo unspecified)	0	9.3µM	0	?	0	0
CCn1nnnc1SCC(=O)Nc1ccc2c(c1)OCO2	0	0	0	0	45	0
O=C(O)CN1C(=O)/C(=C/c2ccccc2Cl)Oc2ccccc21	0	0	0	0	0	0
CC1NC2(C(=O)N(Cc3ccccc3)c3ccccc32)C2C(=O)N(c3ccccc3)C(=O)C12 (stereo unspecified)	0	12µM	0	?	0	0
COc1ccc(C2=NN(C(=O)c3ccccc3)C(c3cccc([N+](=O)[O-])c3)C2)cc1 (stereo unspecified)	0	?	?	?	0	?
Cc1nc2ncnn2c(N2CCCC(C(=O)Nc3ccc4c(c3)CCC4)C2)c1C (stereo unspecified)	0	0	0	5.22µM	0	10µM
Cc1ccc(S(=O)(=O)N2CCN(S(=O)(=O)c3cccs3)CC2)cc1	32.9	0	0	0	55.7	0
O=C(NCc1ccccc1)c1ccc2c(c1)C(=O)N(Cc1cccnc1)C2=O	0	?	0	0	0	0[8.37 µM]
O=C(COc1ncnc2cc(Cl)ccc12)c1ccc2c(c1)OCCO2	29	0	0	0	74	0
CCc1cccc(NC(=O)CCCn2c(=O)[nH]c3ccsc3c2=O)c1	0	2.9µM	0	0	0	0
COc1ccc(-c2cc(C(=O)NNC(=S)NC(=O)c3c(-c4ccccc4)noc3C)[nH]n2)cc1	19	?	0	?	106	?
COC(=O)C1=CN(c2ccc(OC)cc2)C=C(C(=O)OC)C1c1cc(OC)c(OC)cc1OC	0	4.1µM	0	0	0	0
SMILES	CHX counter	Pf growth 96h	AMA1 RON2 block	Pf growth 48h	Shiga inhibitor	HCV inhibitor
COC(=O)C1=CN(c2cc(C)cc(C)c2)C=C(C(=O)OC)C1c1ccc(OC)c(O)c1	0	?	0	0	0	?
CN1CCN(C(=O)CN2C(=O)COc3ccc(S(=O)(=O)N4CCOCC4)cc32)CC1	0	5.22µM	0	0	0	0
CCN(CC)CCN1C(=O)C(O)=C(C(=O)c2cccs2)C1c1ccccn1 (stereo unspecified)	20.0	0	0	-	0	-
Nc1nonc1-c1noc(N2CCOCC2)n1	0	0	0	0	0	0
Cc1onc(-c2ccccc2)c1C(=O)OCC(=O)NC(C)c1ccc(Cl)cc1 (stereo unspecified)	-	?	0	15µM	-	?
CCCc1cc(=O)[nH]c(Nc2ccc(N3CCCCC3)cc2)n1	0	-	0	0	0	0
COc1ccc(-c2[nH]ncc2Oc2ccccc2OC)c(O)c1	0	0	0	?	0	0
O=C(Cc1ccccc1F)Nc1cc(S(=O)(=O)N2CCCC2)ccc1Cl	-	?	0	?	-	0
CC(=O)c1ccc(-n2c(CCC(=O)O)ccc2-c2ccccc2)cc1	0	0	0	0	0	0
COc1cc(C(=O)OCCN2CCOCC2)cc(OC)c1OC	0	0	0	0	0	0
CCN1CCN(C(=S)NC(=O)c2cccs2)CC1	0	0	0	?	0	0
O=C(NNC(=S)NC(=O)C12CC3CC(CC(C3)C1)C2)c1ccncc1	0	3.3µM	0	3.3µM	0	0
CN(C)C1CCCCC=CC(=O)NC1 (stereo unspecified)	-	-	0	-	-	-
CCN(CC)S(=O)(=O)c1ccc2c(c1)c(=O)c(C(=O)NCc1ccco1)cn2C	0	0	0	0	0	0
COc1cc2cc(CCCOC(=O)CCCC(=O)O)oc(=O)c2cc1OC	-	?	0	0	-	0
COc1ccc(C(=O)c2sc3nc(-c4ccc(OC)cc4)ccc3c2N)cc1	22.0	0	0	0	0	0
COc1ccccc1NC(=O)c1ccc(NC(=O)COC(=O)CCC2CCCC2)cc1	0	0	0	0	0	0
CCO[C@H]1OC(C(=O)N2CCN(Cc3ccccc3)CC2)=C[C@@H](C2CCCCC2)[C@@H]1CCCO	0	1.7µM	0	?	0	0
CCN(CC)C(=O)CCn1nc(-c2ccc(C)cc2)c2ccccc2c1=O	0	0	0	7.4µM	0	0
COc1ccc(NC(=O)CN(c2ccc(C)cc2)S(=O)(=O)c2c(C)nn(C)c2C)cc1	0	0	0	?	0	0
CN(C)S(=O)(=O)c1cccc(COc2ncnc3c(Cl)cc(Cl)cc23)c1	0	0	0	0	0	0
S=C(Nc1nc2c(s1)CCCC2)NC1CC1	52.4	0	0	?	76.6	0
O=C(COc1ccc(F)cc1)Nc1ccc2c(c1)OCCO2	44	0	0	0	70	0
O=C(C[C@H]1CC[C@H]2[C@@H](COC[C@@H](O)CN2S(=O)(=O)c2ccccc2)O1)N[C@@H]1CCN(Cc2ccccc2)C1	-	-	0	-	-	-
